# Source: PubChem BioAssay AID651814 (National Center for Advancing Translational Sciences (NCATS), 2012)
# Among all 2,100 compounds or so, about 590 (28%) were called active. Another 42% or so got no clear call; they are omitted. Some of the results follow. Values without a mark were called inactive. The call rests on the fitted dose curve; in most records, active means well fitted inhibition curve with a large enough effect; inconclusive means small, poorly fitted or top-dose-only effect; inactive means flat fitted curve, though single readings scatter.
# Target: DNA dC->dU-editing enzyme APOBEC-3F (Homo sapiens) (UniProt Q8IUX4)
# Assay: qHTS for inhibitors of Vif-A3F interactions: Cherry picks; further: nearly all actives have a fitted effect of over 70% in size;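 on max response: % of control where 0% means no effect; active compounds raise eYFP fluorescence by blocking Vif-driven A3F loss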
# Details: HeLa A3F-eYFP + Vif (tagged APOBEC3F with the HIV-1 protein that degrades it), eYFP fluorescence, 24 h
# Outline: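 HeLa cells stably expressing A3F-eYFP plus Vif, cultured overnight, then exposed to compounds at several concentrations for 24 h at 37 deg C. Reduced Vif-driven degradation read as rising eYFP fluorescence (488 nm ex/500-530 nm em) by laser-scanning cytometry; MG132 as positive control.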
# Potency means the concentration at half of the fitted maximal effect.
# Chain of DNA dC->dU-editing enzyme APOBEC-3F (Homo sapiens) (Q8IUX4 whole entry, looked up): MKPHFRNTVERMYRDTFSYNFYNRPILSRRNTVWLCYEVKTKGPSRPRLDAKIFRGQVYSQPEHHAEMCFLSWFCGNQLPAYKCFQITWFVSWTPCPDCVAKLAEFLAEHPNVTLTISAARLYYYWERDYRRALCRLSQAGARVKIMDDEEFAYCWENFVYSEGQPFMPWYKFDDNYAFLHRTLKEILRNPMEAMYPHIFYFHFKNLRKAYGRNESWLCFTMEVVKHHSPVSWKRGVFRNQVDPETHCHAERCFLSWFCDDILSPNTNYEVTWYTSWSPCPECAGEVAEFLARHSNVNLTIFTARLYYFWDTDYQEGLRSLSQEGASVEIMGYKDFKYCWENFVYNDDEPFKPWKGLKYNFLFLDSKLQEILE
Compound,max response [%],Potency
CCCCOc1ccc2c(c1)/C(=C(\C(Cl)=C(Cl)Cl)[N+](=O)[O-])N2,-18.3,
O=C(CSc1nc(-c2ccco2)cc(C(F)(F)F)n1)Nc1cccnc1,-24.4,
CCc1ccc(C(=O)NC(=S)Nc2ccc(N3CCOCC3)cc2)cc1,-0.0784,
CN(C)c1ccc(/C=C2\Oc3ccc(C#Cc4cccc(N)c4)cc3C2=O)cc1,,12.5 µM (active)
Cc1ccc(NC(=O)/C=C/c2ccc([N+](=O)[O-])s2)cc1,,5.17 µM (active)
COc1cc(C2C(C#N)=C(N)Oc3cc(O)ccc32)cc2c1OCO2 (stereo not given),-28.2,
COc1cccc(NC(=O)Nc2nc(-c3ccc(OC)c(OC)c3)cs2)c1,-25.2,
CCOc1ccc2nc(NC(=O)c3nc(SC(C)C)ncc3Cl)sc2c1,-25.8,
CCOC(=O)CSc1nc2c(c(=O)[nH]1)C(C)(CC)Cc1ccccc1-2 (stereo not given),,8.2 µM (active)
Cc1ccccc1NC(=O)CSC1=C(C#N)C(c2ccsc2)CC(=O)N1 (stereo not given),-7.98,
COc1ccccc1N=C1NC(=O)/C(=C/c2ccc(N(C)C)cc2)S1,,4.11 µM (active)
C=CCN1C(=O)/C(=C/c2ccc(O)c(OC)c2)S/C1=N/c1nccs1,-0.164,
COCCCNC(=S)N/N=C/c1cccc(OC)c1O,-1.71,
CCOC(=O)c1sc2cc([N+](=O)[O-])cc(SCC(C)C)c2c1N,,2.06 µM (active)
Cc1ccc(S(=O)(=O)c2cc3ccccc3oc2=Nc2ccc3c(c2)OCO3)cc1,-1.94,
CN(/N=C/c1ccc(-c2ccc([N+](=O)[O-])cc2)o1)c1ccccc1,,0.731 µM (active)
CCN1CCc2nc3sc(C(=O)c4ccccc4)c(N)c3cc2C1,,16.4 µM (active)
Cc1nnc(NC(=O)c2sc3nc(-c4cccs4)cc(C(F)(F)F)c3c2N)s1,,7.31 µM (active)
COc1cc(OC)c(/C=C/c2ccc3ccccc3[n+]2C)c(OC)c1,,5.17 µM (active)
COc1ccc(N=Cc2oc3ccc4ccccc4c3c2O)cc1,,5.17 µM (active)
CC[n+]1ccc(/C=C2\Sc3ccccc3N2CCCS(=O)(=O)[O-])c2ccccc21,-17.2,
CN(C)c1ccc(/C=C/c2ccnc3ccc(-c4ccccc4)cc23)cc1,,2.31 µM (active)
N#C/C(=C\c1ccc(-c2ccc(C(=O)O)cc2)o1)c1nc2ccccc2[nH]1,0.542,

Compound,max response [%],Potency
CC(C)CN(CC(C)C)S(=O)(=O)c1ccc(C(=O)Nc2sc3c(c2C(N)=O)CCN(C(C)C)C3)cc1,,20.6 µM (active)
Cc1ccc(-c2nc(SCCOc3ccccc3C)n3[nH]c(=O)cc3n2)cc1,1.28,
Cn1cccc1/C=C1\SC(=Nc2cccc(O)c2)NC1=O,,15.8 µM (active)
COc1ccc(C2=CC(c3ccc(N(C)C)cc3)n3nnnc3N2)cc1 (stereo not given),-6.88,
CS(=O)(=O)Nc1ccc(C2=NN(S(=O)(=O)c3ccccc3)C(c3cccs3)C2)cc1 (stereo not given),-22.9,
CC(O)CN(CC(C)O)c1ccc2c(c1)Cc1cc([N+](=O)[O-])ccc1-2 (stereo not given),,3.66 µM (active)
Cc1cc(C)c(S(=O)(=O)N2CCCCC2CCNC(=O)C(=O)NCc2ccco2)c(C)c1 (stereo not given),-24.9,
CCN1/C(=C/c2cc[n+](C)cc2)C=Cc2cc(C)ccc21,,11.6 µM (active)
Cc1sc2ncnc(N=Nc3c(O)[nH]c4ccccc34)c2c1C,,13 µM (active)
CC(=O)c1c(C)[nH]c(C(=O)Nc2ccc(Cl)cc2F)c1C,-17.7,
Cc1c(NC(=O)c2csc3c2CCCC3)c(=O)n(-c2ccccc2)n1C,0.352,
C=CCN=c1scc(-c2ccc(F)cc2)n1/N=C/c1ccccn1,5.22,
O=[N+]([O-])c1cc(Cl)c2cccnc2c1O,3.56,
COCCNC(=S)N/N=C(\C)c1ccccc1O,0.575,
O=[N+]([O-])c1ccccc1C1Nc2cccc3cccc(c23)N1,1.22,
O=[N+]([O-])c1ccc(N/N=C/c2sc(N3CCOCC3)nc2-c2ccccc2)c(S(=O)(=O)Nc2ccccc2Cl)c1,,9.2 µM (active)
COc1ccc2oc(=N)c(C(=O)Nc3ccc(F)cc3)cc2c1,-21,
O=C(O)c1ccc(-c2ccc(/C=N/Nc3ccc([N+](=O)[O-])cc3)o2)cc1,,15.8 µM (active)
COc1ccc(-c2csc(-c3ccc(O)cc3)n2)cc1,-24.3,
CCOC(=O)c1c(NC(=O)CSc2nc3ccc(OC)cc3[nH]2)sc2c1CC(C)(C)NC2(C)C,-17.3,
COCCN(CCOC)Cc1c(O)ccc2c1O/C(=C\c1ccc(C)o1)C2=O,-17.2,
CC(C)CC[n+]1ccccc1/C=C/c1ccc(N(C)C)cc1,,20.6 µM (active)
COc1cccc(C(=O)c2sc3nc(-c4ccccc4)cc(C(F)(F)F)c3c2N)c1,,1.46 µM (active)

Compound,max response [%],Potency
CNC(=O)C(Sc1nc(C)nc2c1oc1ccccc12)C(C)=O (stereo not given),-18.1,
CCOc1ccccc1Nc1nnc(-c2cc3cc(OC)ccc3oc2=O)s1,,7.31 µM (active)
C=CCSc1nnc(C)c(/C=C/Nc2ccc(Cl)cc2)n1,,20.6 µM (active)
CCN1/C(=C/c2ccc3ccccc3[n+]2CC)C=Cc2ccccc21,-17,
COc1ccc(-n2cc3c(-c4cccc(Br)c4)nnc(C)c3n2)cc1,-1.46,
CC(CC(=O)Nc1ccc2c(c1)c(=O)n(C)n2-c1ccccc1)c1ccccc1 (stereo not given),,4.98 µM (active)
CC(C)(C)C(=O)c1sc2nc(-c3cccs3)cc(C(F)(F)F)c2c1N,,1.03 µM (active)
C/C(=N\Nc1nc(C)cc(-c2ccccc2)n1)c1ccc(F)cc1,-6.16,
Cn1cc(/C=C/c2ccnc3ccccc23)c2ccccc21,,23.1 µM (active)
COc1cc(/C=C(\C#N)c2nc3ccccc3s2)ccc1OCC(=O)Nc1ccccc1,,14 µM (active)
O=C1c2cccc3c([N+](=O)[O-])ccc(c23)C(=O)N1c1ccccn1,-0.304,
COc1ccc(N2C(=O)NC3CC2(C)Oc2ccccc23)cc1OC (stereo not given),-29.4,
COCCN1C(=O)/C(=C/c2ccc(N3CCCC3)cc2C)SC1=S,,2.59 µM (active)
CC(=O)Nc1ccc(Nc2c3c4c(cccc4n(C)c2=O)C(=O)c2ccccc2-3)cc1,-27.5,
CCN(CC)c1ccc2cc(-c3nnc(-c4cccc(Cl)c4)o3)c(=O)oc2c1,,0.58 µM (active)
Cc1sc2nc(CSCC(=O)Nc3ccccc3C#N)[nH]c(=O)c2c1C,-12.7,
CC(=O)c1cc(NC(=O)c2ccc(Cl)cc2)c(=O)oc1/C=C/N(C)C,,6.27 µM (active)
N#Cc1c(NC(=O)/C=C/C(=O)O)sc2c1CCN(Cc1ccccc1)C2,-10.7,
CN(C)c1ccc(/C=C/c2ccnc3c(Cl)cccc23)cc1,,4.11 µM (active)
CCOc1cc(/C=C(/C#N)C(=O)Nc2ccc(O)cc2)cc(Br)c1O,,15.8 µM (active)
COc1ccc2c(n1)Sc1nc3ccccc3nc1N2,,4.11 µM (active)
CN(C)CCCNc1cc(N2CCN(C3CCCCC3)CC2)c2noc3c2c1C(=O)c1ccccc1-3,,9.2 µM (active)
N#CC1=C(N)Oc2c(sc3ccccc23)C1c1ccco1 (stereo not given),-18.3,

Compound,max response [%],Potency
O=C(NC(=S)N1CCc2ccccc21)c1ccco1,-0.232,
CCN(CC)S(=O)(=O)c1cc([N+](=O)[O-])ccc1N=Nc1c(O)[nH]c2ccccc12,,16.4 µM (active)
CC(C)(C)c1ccc(Cn2c(=O)cnc3ccccc32)cc1,-25.6,
CC(C)(C)c1ccc(C(=O)C[n+]2cccc3cc(Cl)ccc32)cc1,,20.6 µM (active)
CCN1CCc2c(sc(-n3cccc3)c2C(C)NC(=O)Nc2ccc(C(=O)OC)cc2)C1 (stereo not given),0.47,
CC(C)NC(=S)N/N=C/c1sc(N2CCCCC2)nc1-c1cccs1,,16.4 µM (active)
N#C/C(=C/c1ccc(N2CCCCCC2)o1)c1cccc(F)c1,-26.2,
CN(C)c1ccc(/C=C2\C(=N)N3N=C(CC(=O)N4CCCCC4)SC3=NC2=O)cc1,,16.4 µM (active)
Cc1ccc(O)c(Nc2c3ccccc3nc3ccccc23)c1,-0.294,
COc1ccc(/C=C/C=C2\NC(=S)NC2=O)cc1,-26,
CN(C)c1ccc(C=Cc2nccc3ccccc23)cc1,,11.2 µM (active)
CCCCn1c(N)c(N(CCC(C)C)C(=O)c2ccc([N+](=O)[O-])o2)c(=O)[nH]c1=O,0.229,
COc1ccc2nc(NC(=S)NC(=O)c3ccco3)sc2c1,-0.262,
CN(C)c1ccc(/C=C/c2nc3ccccc3c(=O)[nH]2)cc1,-19.3,
O=C(Cn1cnc2c(cnn2-c2ccc(F)cc2)c1=O)NCc1ccco1,-25.6,
COc1cc(/C=C2/CCC/C(=C\c3cc(O)c(OC)c(Cl)c3)C2=O)cc(Cl)c1O,,8.2 µM (active)
CC(NC1=CC(=O)c2cccnc2C1=O)C(O)c1ccccc1 (stereo not given),-27.2,
CCOC(=O)N1CCc2c(sc3c2C(=O)NC(c2ccc(N(C)C)cc2)N3)C1 (stereo not given),,20.6 µM (active)
COc1cnc(-c2ccccn2)nc1Oc1ccc(F)cc1F,2.31,
Cc1cc(C)c(C(=O)N(CCN(C)C)CC2CCCN(Cc3ccccc3F)C2)o1 (stereo not given),2.52,
CCN1/C(=C/C=C2/SC(=Nc3cccc4ncccc34)N(C)C2=O)Sc2ccccc21,,16.4 µM (active)
